Here are results for 87 molecules from PubChem BioAssay AID485358 (National Center for Advancing Translational Sciences (NCATS), 2010).

About 1,800 (0.53%) of roughly 340,000 compounds were called active. What follows is part of a selection rich in actives, with near analogues and random picks from the rest. Values without a mark were called inactive.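 Rule for the calls: active = activation over 3 SD above normal in the single-dose calcium agonist read (cut at about 30% in these data); inactive = the rest.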

Chain of D(2) dopamine receptor (Homo sapiens) (P14416 whole entry, looked up): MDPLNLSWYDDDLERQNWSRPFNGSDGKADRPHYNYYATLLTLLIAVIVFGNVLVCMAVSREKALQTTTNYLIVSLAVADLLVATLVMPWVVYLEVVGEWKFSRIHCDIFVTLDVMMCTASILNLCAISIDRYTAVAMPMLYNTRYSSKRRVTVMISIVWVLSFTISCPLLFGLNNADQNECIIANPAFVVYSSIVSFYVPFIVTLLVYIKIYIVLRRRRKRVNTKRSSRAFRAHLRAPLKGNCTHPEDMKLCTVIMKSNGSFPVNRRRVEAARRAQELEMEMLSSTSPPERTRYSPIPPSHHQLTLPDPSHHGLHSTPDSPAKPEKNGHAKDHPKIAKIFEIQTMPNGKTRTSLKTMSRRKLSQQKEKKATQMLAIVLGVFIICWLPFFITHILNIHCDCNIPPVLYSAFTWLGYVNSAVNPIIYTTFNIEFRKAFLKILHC

The experiment addresses D(2) dopamine receptor (Homo sapiens) (UniProt P14416). Description: HTS Assay for Allosteric Agonists of the Human D2 Dopamine Receptor: Primary Screen for Agonists. Note: 0% is about no effect. The following applies: HEK293 T-REx D2 cells, calcium flux agonist mode; at 2 µM; hits give high values. The essentials:
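In this primary screen, compounds producing a positive calcium signal within 180 s of addition to tetracycline-induced, force-coupled HEK293 Trex D2 cells are flagged; cells are dye-loaded with a no-wash calcium kit beforehand.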
(Calcium assays in cells follow changes in intracellular calcium, usually with a dye or a luminescent sensor.)
For the molecule `Cn1ccc2cc(S(=O)(=O)N3CCCC(C(=O)NCc4ccccc4F)C3)ccc21` (configuration not stated), the activation is -0.715%. Turning to `Cc1ccc(NC(=O)Cn2nnc3sc4c(c3c2=O)CCC(C)C4)cc1` (configuration not stated), the activation was 0.94%. Regarding `O=C(CN1CCN(c2ccccc2F)CC1)c1ccc2c(c1)OCO2`, the activation was 34.1% (active). For the molecule `CCC1=Nc2cc(C(=O)NCC(C)c3ccccc3)ccc2Sc2ccc(C)cc21` (configuration not stated), the activation is -0.272%. `Cc1cc(C)c2oc(C(=O)Nc3c(C(=O)Nc4ccccc4)oc4ccccc34)cc(=O)c2c1`: the activation was 0.443%.

For the molecule `O=C(CNS(=O)(=O)c1ccccc1)N1CCN(C(=O)c2ccco2)CC1`, the activation is 0.7%. Regarding `Cc1ccc(OCCn2c(CNc3ccccc3C)nc3ccccc32)cc1`, the activation is 0.246%. Take `O=C(CN1CCCCCC1)Nc1ccc(S(=O)(=O)N2CCCCC2)cc1`: the activation was -2.81%. For the molecule `CCn1c(=O)c(=O)n(CC)c2cc(N3CCCCC3)c(NC(=O)c3cccc(F)c3)cc21`, the activation is -0.09%. Then `CC(C)CCN1CCN(Cc2ccc(C(F)(F)F)cc2)CC1CCO` (configuration not stated), with -0.55%; and `N#C/C(=C/c1ccc(N2CCOCC2)o1)C(=O)N1CCOCC1`, with 7.75%; and `O=C(CCN1CCN(C/C=C/c2ccccc2)CC1)Nc1ccccc1Cl`, with 76% (active). In the case of `Cc1cc(F)ccc1NC1(c2ccccc2)C(=O)c2ccccc2C1=O`, the activation was -1.91%. Regarding `CCOc1ccccc1N1CCN(C(=O)COc2ccc3c(C)cc(=O)oc3c2)CC1`, the activation is -0.577%. The result for `N#C/C=C/N1CCN(Cc2ccc3c(c2)OCO3)CC1` reads 0.771%; that for `Cc1ccc(C)c(N2CCN(c3ccc4cc(S(=O)(=O)N5CCC(C)CC5)ccc4n3)CC2)c1`, 0.192%. Then `O=C(Oc1cccc(O)c1)C1CCCCC1`, with 0.57%; and `COc1cc(C(=O)N2CCN(c3ccc(Nc4ccc(C)cc4)nn3)CC2)cc(OC)c1OC`, with -0.205%.

For the molecule `O=S(=O)(c1cc(Cl)ccc1Cl)N1CCN(Cc2ccco2)CC1`, the activation is -1.47%. On to `Cc1cc(NC(=O)CSc2ncc(C(=O)Nc3ccc(Cl)cc3)c(=O)n2C)no1`, for which the activation was 0.675%.

`Cc1nn(C)cc1N1C(=O)c2cccc3c(N)ccc(c23)C1=O`: the activation was 74% (active).

For `Cc1ccc(CN2CCN(/N=C/c3cccnc3)CC2)c(C)c1`, the activation was -0.239%. Consider `COc1ccc(CCn2cc3c(c2-c2ccc(Br)cc2)c(=O)n(C)c(=O)n3C)cc1OC`, for which the activation was -0.343%. `COc1ccc(OC)c(C(=O)c2ccc(C(=O)N3CCN(Cc4csc(C)n4)CC3)cc2)c1`: the activation is 37.6% (active). Take `O=C(CN1CCN(c2ccccc2)CC1)Nc1ccc(F)cc1`: the activation was 19.7%. With `Cc1onc(C(=O)NN)c1-c1csc(COc2ccccc2)n1`, the activation was -1.45%. In the case of `c1ccc2cc3[nH]c(CN4CCCCC4)nc3cc2c1`, the activation was 39.6% (active). Turning to `Cc1ccccc1Nc1nc(N)nc(CN2CCN(c3ccccn3)CC2)n1`, the activation was 38.5% (active). Take `COc1ccccc1-c1noc(-c2ccc(NCc3ccccc3)c([N+](=O)[O-])c2)n1`: the activation was -0.924%. The result for `Cc1n[nH]c(C)c1S(=O)(=O)N1CCCC(C(=O)NCC2COc3ccccc3O2)C1` (configuration not stated) reads 57.1% (active); that for `Cc1ccc(F)cc1NC(=O)N1CCCN(c2ccc(C(F)(F)F)cn2)CC1`, 0.948%; that for `O=C(CN1CCN(C/C=C/c2ccccc2)CC1)Nc1ccc(F)cc1F`, 0.754%.

Consider `O=C(COc1coc(CN2CCN(c3ccccc3)CC2)cc1=O)N1CCc2ccccc21`, for which the activation was -0.514%.

In the case of `COc1cc(NC(=O)c2nn(-c3ccc(C)cc3)c(=O)c3c2c2ccccc2n3C)cc(OC)c1OC`, the activation is -0.5%. For `C=CCc1ccccc1OCC(O)CN1CCN(CCO)CC1` (configuration not stated), the activation was -1.83%. The result for `CCCC(=O)N1c2ccc(-c3csc(N)n3)cc2CC1C` (configuration not stated) reads 0.868%. In the case of `CCOc1ccccc1C(=O)NC1(C(F)(F)F)NC(=O)N(CCc2ccc(OC)c(OC)c2)C1=O` (configuration not stated), the activation was -1.49%. With `COC(=O)C1=C(c2ccccc2)c2ccccc2S(=O)(=O)N1CC(=O)Nc1ccccc1C(F)(F)F`, the activation was -0.526%. Then `Cc1c(CCNC(=O)c2ccc(C(F)(F)F)cc2)sc2nc(-c3ccc(F)cc3)nn12`, with -2.35%; and `Cc1cc(=O)oc2cc(OCCC[n+]3ccccc3)ccc12`, with 0.774%; and `Cc1ccc(CN2C(=O)N/C(=C/c3cc(C)n(-c4ccccn4)c3C)C2=O)cc1`, with -1.58%. As for `O=C(NCCCN1CCCCCC1)C1CC(=O)N(C2CCCC2)C1` (configuration not stated), the activation was 0.131%. The result for `COc1ccccc1OCC(=O)Nc1nnc2n1CCS2` reads -1.11%; that for `Cc1nc(N2CCN(c3ccccn3)CC2)c2c(C)c(C(=O)Nc3ccc(F)cc3)sc2n1`, -0.199%. Take `CCCCNC(=O)CSc1nc2cc3c(cc2c(=O)n1CCCCCC(=O)NCc1ccc2c(c1)OCO2)OCO3`: the activation was 0.322%. Regarding `Cc1ccc(C)c(N2CCN(C(=O)Cn3nc(C)c4sc5ccccc5c4c3=O)CC2)c1`, the activation is -0.843%.

Consider `COc1cccc(CNC(=O)C(=O)NCC(c2cccs2)S(=O)(=O)c2ccccc2)c1` (configuration not stated), for which the activation is 17.6%. In the case of `C=CCSc1nc2c(c(=O)[nH]c(=O)n2C)n1Cc1ccccc1`, the activation was -0.578%.

For `CCC(CC)NC(=O)/C=C/c1cccc([N+](=O)[O-])c1`, the activation was 55.2% (active). With `O=C(Nc1cccc2ccccc12)N1CCN(Cc2ccc3c(c2)OCO3)CC1`, the activation was 5.88%.

Consider `CC(C)(C)OC(=O)NCCCCCC(=O)N/N=C/c1coc2ccccc2c1=O`, for which the activation is 0%. Regarding `CCn1cc(C(=O)N2CCN(C3CCCCC3)CC2)c2cc(OC)c(OC)cc2c1=O`, the activation is 0.186%. Then `COc1cc(NC(=O)c2nc3ccccc3nc2C)cc(OC)c1OC`, with 0.0893%.

Take `CNC(=S)N1CCN(c2ccccn2)CC1`: the activation is 2.09%. As for `O=C(c1ccc2c(c1)N(Cc1ccccc1)C(=O)c1ccccc1S2(=O)=O)N1CCCC1`, the activation is 1.63%. For `O=S(=O)(c1cccs1)N1CCN(CCOc2ccccc2)CC1`, the activation was 21.2%. Then `O=C(COc1ccc(Cl)cc1)Nc1ccc(-c2nc3cc(Cl)ccc3o2)c(O)c1`, with 1.1%. `COc1cccc(OCc2cc(C(=O)N3CCN(C(=O)c4ccco4)CC3)no2)c1`: the activation was -0.444%. Then `O=C(c1ccco1)N1CCN(CCOc2ccccc2)CC1`, with 74.5% (active); and `CCCCc1nn2c(=O)cc(COC(=O)c3ccc(NC(=O)c4ccccc4C)cc3)nc2s1`, with 8.52%.

Consider `CC(NC(=O)c1cc2c(=O)n3ccccc3nc2n(C(C)C)c1=N)c1ccccc1` (configuration not stated), for which the activation was 0.527%. `COc1ccc(NC(=O)NC(C)c2c(-n3cccc3)sc(C)c2C)cc1OC` (configuration not stated): the activation is 0.829%. As to `CC(C)CCN1CCN(Cc2cn[nH]c2C2CCCCC2)CC1CCO` (configuration not stated), the activation was 71.9% (active). With `O=C(CC1NCCc2ccccc21)Nc1cccc(Cl)c1` (configuration not stated), the activation was 35.2% (active). As for `CCN1CCCC1CNC(=O)c1cc2c(=O)n(C)c3ccccc3c2n1C` (configuration not stated), the activation is 1.59%. On to `CC1CCN(c2c(NCc3ccc(C(=O)NCc4ccccc4)cc3)c(=O)c2=O)CC1`, for which the activation was -1.43%. Consider `c1cnc(N2CCN(c3ccc4ccccc4n3)CC2)nc1`, for which the activation was 0.566%. Take `COc1ccc2c(CN3CCN(S(=O)(=O)c4cccs4)CC3)cc(=O)oc2c1`: the activation is 1.59%. For `O=C(NCC(c1ccco1)S(=O)(=O)c1cccs1)c1ccc(F)cc1` (configuration not stated), the activation was 0.728%. For `O=c1cc(CCl)nc2scc(-c3ccccc3)n12`, the activation was 39.4% (active). The result for `N#Cc1ccsc1NC(=O)CN1CCN(S(=O)(=O)c2cc(Cl)ccc2Cl)CC1` reads 3.35%.

For `CS(=O)(=O)N1CCC(C(=O)N2CCN(c3ccccc3)CC2)CC1`, the activation is 6.31%.

`Cn1c2ccccc2c2c(C(=O)N3CCN(c4ccc(F)cc4)CC3)cn(C3CCCC3)c(=O)c21`: the activation is 0.715%. Turning to `CCC(=O)Nc1ccc2c(c1)nc(CCN1CCN(c3ccccn3)CC1)n2C`, the activation is 78.2% (active). As to `CC(C)OP(=O)(OC(C)C)C(Nc1ccccc1)c1cccc([N+](=O)[O-])c1` (configuration not stated), the activation was -2.16%. The result for `CCOc1cc(C2c3c(-c4ccc(Br)cc4)n[nH]c3C(=O)N2c2ccc(Cl)cc2)ccc1O` (configuration not stated) reads 0.413%.

`O=C(NCc1ccccc1)C1CCN(S(=O)(=O)c2ccc3[nH]c(=O)ccc3c2)CC1`: the activation is -1.06%. In the case of `CCCCCCc1cc2cc(-c3nnc(-c4ccccc4)o3)c(=O)oc2cc1O`, the activation was 32.4% (active). Take `CN(C)c1ccc(C=C2C(=O)OC3(CCCC3)OC2=O)cc1`: the activation was -0.32%. Then `O=C(CN1CCN(c2ccccn2)CC1)NC1CCCCC1`, with 67.6% (active); and `CCOC(=O)c1c(NC(C)=O)c2c3c(sc2n1Cc1c(C)cc(C)cc1C)CCCC3`, with 0.0213%. As to `CCS(=O)(=O)N1CCC(C(=O)N2CCN(c3ccccc3)CC2)CC1`, the activation was 4.45%. On to `CC(C)S(=O)(=O)c1oc(-c2ccc(F)cc2)nc1S(=O)(=O)c1ccc(F)cc1`, for which the activation is 6.9%. `CC(C)CCN1CCN(C/C=C/c2ccco2)CC1CCO` (configuration not stated): the activation is -3.43%.

As to `O=C(NCc1ccc(Cl)cc1)c1ccc2c(c1)nnn2C1CCCC1`, the activation is -0.221%. Regarding `OCC1(Cc2ccccc2)CCN(Cc2cc3ccccc3o2)CC1`, the activation was 58.8% (active). For `COc1ccc(CNC(=O)CCc2c(C)nn(-c3ccc(N4CCCC4)nn3)c2C)cc1`, the activation was -0.779%.
